Results taken from PubChem BioAssay (Tox21).
Several values for one entry are separate records, joined by “and”; a condition that tells them apart may be missing. Identical values can stand only once. Some compounds were tested as several samples or in several runs, with calls that do not always agree. Activity calls are given as the source filed them. Unless noted, calls follow the shape of the dose curve; as a rule, active = well fitted curve in the direction sought with a large enough effect in the repeat runs; inconclusive = weak or mixed curves; inactive = no such curve, though single readings can be large; an effect the other way counts as inactive or inconclusive.

Tests used:
[1] = system: thyroid hormone receptor (rat, GH3 cells); test: qHTS assay to identify small molecule agonists of the thyroid receptor (TR) signaling pathway (AID 743066; calls by dose curve)
[2] = biological target: Estrogen receptor (Homo sapiens) (UniProt P03372); test: qHTS assay to identify small molecule antagonists of the estrogen receptor alpha (ER-alpha) signaling pathway (AID 743069; active = well fitted curve in the direction sought with a large enough effect in the signal ratio in the repeat runs, not every such curve was filed as active; inconclusive = weak or mixed curves, or effect the other way; inactive = no such curve, though single readings can be large or run the other way; the % refers to the signal ratio; also: potency is read from the fitted curve at half-maximal effect)
Estrogen receptor (Homo sapiens), sequence (P03372 whole entry, looked up): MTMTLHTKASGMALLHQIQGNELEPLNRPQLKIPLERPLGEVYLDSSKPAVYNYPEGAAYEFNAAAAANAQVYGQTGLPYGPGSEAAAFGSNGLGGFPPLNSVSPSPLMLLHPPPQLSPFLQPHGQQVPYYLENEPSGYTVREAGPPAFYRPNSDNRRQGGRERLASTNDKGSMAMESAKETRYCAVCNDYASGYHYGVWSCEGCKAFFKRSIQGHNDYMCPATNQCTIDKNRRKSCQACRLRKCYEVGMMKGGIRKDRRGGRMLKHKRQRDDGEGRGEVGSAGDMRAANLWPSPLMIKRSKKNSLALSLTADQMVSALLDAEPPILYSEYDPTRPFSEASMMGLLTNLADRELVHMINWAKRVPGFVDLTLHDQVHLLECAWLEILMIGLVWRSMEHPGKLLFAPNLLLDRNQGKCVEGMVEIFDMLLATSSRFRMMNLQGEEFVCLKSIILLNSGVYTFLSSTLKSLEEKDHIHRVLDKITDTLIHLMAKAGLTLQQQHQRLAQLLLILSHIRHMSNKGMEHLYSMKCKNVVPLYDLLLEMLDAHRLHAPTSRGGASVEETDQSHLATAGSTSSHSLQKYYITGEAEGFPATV
Method in brief: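 Compound effects are measured against 17beta-estradiol stimulation in HEK293 cells with a UAS-controlled beta-lactamase reporter for ER-alpha. Exposure lasts 18 hr at 37C; LiveBLAzer B/G FRET substrate follows for 2 hr at room temperature.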

[3] = qHTS assay to identify small molecule antagonists of the estrogen receptor alpha (ER-alpha) signaling pathway - cell viability counter screen (AID 743074; calls by dose curve;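 also: HEK293 cells carrying ER-alpha-UAS-bla reporter stimulated with 17beta-estradiol; nearly all actives have a fitted effect of over 45% in size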)
[4] = biological target: Estrogen receptor (Homo sapiens) (UniProt P03372); test: qHTS assay to identify small molecule agonists of the estrogen receptor alpha (ER-alpha) signaling pathway (AID 743075; calls by dose curve; also: potency is read from the fitted curve at half-maximal effect)
[5] = biological target: Estrogen receptor (Homo sapiens) (UniProt P03372); test: qHTS assay to identify small molecule agonists of the estrogen receptor alpha (ER-alpha) signaling pathway using the BG1 cell line (AID 743079); settings: BG1Luc4E2 cells, ERE-luciferase agonist, 22 h; activation: at 70.3 µM (top of the series) unless noted; also: nearly all actives have a fitted effect of over 20% in size; also: potency is read from the fitted curve at half-maximal effect
[6] = qHTS assay to identify small molecule antagonists of the estrogen receptor alpha (ER-alpha) signaling pathway using the BG1 cell line - cell viability counter screen (AID 743081);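 also: compound given together with 17beta-estradiol as the ER stimulus; nearly all actives have a fitted effect of over 45% in size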; also: potency is read from the fitted curve at half-maximal effect
[7] = biological target: Aromatase (Homo sapiens) (UniProt P11511); test: qHTS assay to identify aromatase inhibitors (AID 743083); also: nearly all actives have a fitted effect of over 55% in size; also: potency is read from the fitted curve at half-maximal effect
Aromatase (Homo sapiens), sequence (P11511 whole entry, looked up): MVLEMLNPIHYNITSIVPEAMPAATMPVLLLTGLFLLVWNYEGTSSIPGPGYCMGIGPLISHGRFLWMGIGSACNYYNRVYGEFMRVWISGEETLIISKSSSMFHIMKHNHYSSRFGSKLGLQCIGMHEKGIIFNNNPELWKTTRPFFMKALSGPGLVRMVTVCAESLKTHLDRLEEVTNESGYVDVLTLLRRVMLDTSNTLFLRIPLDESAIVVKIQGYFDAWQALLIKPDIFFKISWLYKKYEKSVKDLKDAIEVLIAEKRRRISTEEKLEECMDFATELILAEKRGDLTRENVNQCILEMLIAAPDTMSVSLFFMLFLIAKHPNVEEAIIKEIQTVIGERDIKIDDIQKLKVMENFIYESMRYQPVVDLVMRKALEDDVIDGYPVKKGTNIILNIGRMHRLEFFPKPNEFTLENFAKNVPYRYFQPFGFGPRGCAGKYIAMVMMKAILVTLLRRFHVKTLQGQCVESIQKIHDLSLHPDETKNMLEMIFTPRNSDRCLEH

[8] = qHTS assay to identify aromatase inhibitors - cell viability counter screen (AID 743084);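 also: cells stimulated with testosterone during compound exposure; nearly all actives have a fitted effect of over 55% in size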; also: potency is read from the fitted curve at half-maximal effect
[9] = biological target: Aryl hydrocarbon receptor (Homo sapiens) (UniProt P35869); test: qHTS assay to identify small molecule that activate the aryl hydrocarbon receptor (AhR) signaling pathway (AID 743085); also: nearly all actives have a fitted effect of over 15% in size; also: potency is read from the fitted curve at half-maximal effect;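 as to activation: HG2L7.5c1 human HepG2 liver cells with stably integrated DRE-driven firefly reporter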
Aryl hydrocarbon receptor (Homo sapiens), sequence (P35869 whole entry, looked up): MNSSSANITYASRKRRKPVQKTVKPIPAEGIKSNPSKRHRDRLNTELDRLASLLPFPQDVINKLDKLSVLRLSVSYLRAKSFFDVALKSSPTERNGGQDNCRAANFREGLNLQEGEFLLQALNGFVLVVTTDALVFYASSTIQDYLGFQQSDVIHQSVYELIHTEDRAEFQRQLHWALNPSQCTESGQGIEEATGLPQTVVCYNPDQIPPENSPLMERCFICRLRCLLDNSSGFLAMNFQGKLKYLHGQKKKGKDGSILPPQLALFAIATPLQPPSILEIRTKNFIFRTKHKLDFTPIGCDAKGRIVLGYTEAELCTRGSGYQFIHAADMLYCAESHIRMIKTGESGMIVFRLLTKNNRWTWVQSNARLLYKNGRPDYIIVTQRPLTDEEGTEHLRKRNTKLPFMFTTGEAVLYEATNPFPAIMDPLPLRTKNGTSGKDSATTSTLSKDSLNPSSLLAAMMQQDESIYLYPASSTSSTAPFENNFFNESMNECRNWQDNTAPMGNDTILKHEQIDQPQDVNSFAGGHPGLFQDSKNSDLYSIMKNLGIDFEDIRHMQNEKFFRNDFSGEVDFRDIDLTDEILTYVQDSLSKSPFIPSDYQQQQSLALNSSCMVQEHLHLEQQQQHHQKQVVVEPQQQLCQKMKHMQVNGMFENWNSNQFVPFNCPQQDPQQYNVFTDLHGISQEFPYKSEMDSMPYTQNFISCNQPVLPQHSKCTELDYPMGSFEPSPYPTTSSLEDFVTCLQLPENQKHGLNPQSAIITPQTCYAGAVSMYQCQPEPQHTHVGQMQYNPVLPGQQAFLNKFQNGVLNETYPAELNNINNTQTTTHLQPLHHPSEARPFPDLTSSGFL
Method in brief: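 Steps: seed HepG2-AhR-luc cells; allow 5 h at 37C; pin-transfer test compound or vehicle; incubate 24 h at 37C; add viability dye (30 min, 37C) and read fluorescence; add luciferase substrate (30 min, RT) and read luminescence.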

[10] = biological target: Peroxisome proliferator-activated receptor gamma (Homo sapiens) (UniProt P37231); test: qHTS assay to identify small molecule agonists of the peroxisome proliferator-activated receptor gamma (PPARg) signaling pathway (AID 743094; active = well fitted activation curve with a large enough effect in the signal ratio in the repeat runs, not every such curve was filed as active; inconclusive = weak or mixed curves, or effect the other way; inactive = no such curve, though single readings can be large or run the other way; the % refers to the signal ratio)
Peroxisome proliferator-activated receptor gamma (Homo sapiens), sequence (P37231 whole entry, looked up): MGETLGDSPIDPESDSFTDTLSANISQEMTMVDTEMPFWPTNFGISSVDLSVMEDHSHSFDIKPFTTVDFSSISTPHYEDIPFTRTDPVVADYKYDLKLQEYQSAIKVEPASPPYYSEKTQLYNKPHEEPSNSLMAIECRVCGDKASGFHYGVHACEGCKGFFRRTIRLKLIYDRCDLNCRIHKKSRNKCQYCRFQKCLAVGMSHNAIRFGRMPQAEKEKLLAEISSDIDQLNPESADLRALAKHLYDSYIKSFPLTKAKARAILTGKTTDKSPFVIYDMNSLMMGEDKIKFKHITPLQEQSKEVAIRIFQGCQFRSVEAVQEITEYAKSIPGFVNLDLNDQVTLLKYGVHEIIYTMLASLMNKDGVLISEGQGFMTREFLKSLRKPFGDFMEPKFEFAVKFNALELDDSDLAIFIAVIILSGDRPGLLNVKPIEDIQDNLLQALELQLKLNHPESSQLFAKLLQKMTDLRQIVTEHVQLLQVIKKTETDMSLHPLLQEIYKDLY
Method in brief: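 Beta-lactamase FRET fluorescence was the read-out after a 1 h room-temperature substrate step, following 17 h compound treatment at 37C of HEK293H cells expressing a UAS-driven bla reporter responsive to PPARg.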

[11] = biological target: Peroxisome proliferator-activated receptor gamma (Homo sapiens) (UniProt P37231); test: qHTS assay to identify small molecule antagonists of the peroxisome proliferator-activated receptor gamma (PPARg) signaling pathway (AID 743191; calls by dose curve; also: nearly all actives have a fitted effect of over 30% in size; also: potency is read from the fitted curve at half-maximal effect)
Method in brief: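 Beta-lactamase reporter under UAS control in HEK293H PPARg-bla cells; compound treatment 17 h at 37C. Read-out: fluorescence intensity after 1 h room-temperature incubation with LiveBLAzer B/G FRET substrate.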

[12] = qHTS assay for small molecule agonists of the antioxidant response element (ARE) signaling pathway - cell viability counter screen (AID 743203; calls by dose curve; also: nearly all actives have a fitted effect of over 55% in size; also: potency is read from the fitted curve at half-maximal effect)
Method in brief: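 HepG2 cells carrying ARE-driven beta-lactamase; 2,000 cells/well; 5 hrs plating; compound pinned from DMSO; 16 hrs 37C/5% CO2; CellTiter-Glo added; 30 min RT; luminescence.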

[13] = qHTS assay for small molecule activators of the heat shock response signaling pathway - cell viability counter screen (AID 743209); also: nearly all actives have a fitted effect of over 50% in size; also: potency is read from the fitted curve at half-maximal effect
Method in brief: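 Luminescence from CellTiter-Glo, added after the beta-lactamase FRET read, gave the viability signal. Cells were HSE-bla HeLa treated with DMSO-dissolved compounds for 5 h at 37 C following overnight plating.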

[14] = qHTS assay for small molecule activators of the heat shock response signaling pathway (AID 743210; active = well fitted activation curve with a large enough effect in the signal ratio in the repeat runs, with a control signal flat, not every such curve was filed as active; inconclusive = weak or mixed curves; the % refers to the signal ratio;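 also: HeLa cells with beta-lactamase reporter driven by heat shock elements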)
Method in brief: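 In HSE-bla HeLa cells, 5 h compound incubation (37 C) precedes addition of LiveBLAzer B/G substrate; after 2.5 h at room temperature, fluorescence intensity indicates reporter induction.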

[15] = qHTS assay to identify small molecule agonists of the peroxisome proliferator-activated receptor delta (PPARd) signaling pathway - cell viability counter screen (AID 743211); also: nearly all actives have a fitted effect of over 55% in size; also: potency is read from the fitted curve at half-maximal effect
Method in brief: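 Viability of GeneBLAzer PPARd UAS-bla HEK293H cells was assessed after 17 h compound incubation at 37C, using CellTiter-Glo reagent added after the reporter read and luminescence recorded 30 min later.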

[16] = qHTS assay to identify small molecule antagonists of the estrogen receptor alpha (ER-alpha) signaling pathway using the BG1 cell line (AID 743080; calls by dose curve;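 also: BG1 cells stimulated with 17beta-estradiol alongside compound; nearly all actives have a fitted effect of over 25% in size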)
Method in brief: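 Endogenous full-length ER-alpha in BG1-Luc-4E2 cells drives a stably integrated 4×ERE luciferase gene; compounds were tested against 17beta-estradiol over 21.5 h, with luminescence and multiplexed viability fluorescence recorded.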

[17] = qHTS assay to identify small molecule that activate the aryl hydrocarbon receptor (AhR) signaling pathway - cell viability counter screen (AID 743086); also: nearly all actives have a fitted effect of over 45% in size; also: potency is read from the fitted curve at half-maximal effect
Method in brief: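 Cytotoxicity counter screen: CellTiter-Fluor signal (30 min, 37 C) in 4000 HepG2 cells/well carrying the DRE-luciferase reporter, following 24 h compound exposure at 37 C.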

[18] = qHTS assay to identify small molecule antagonists of the peroxisome proliferator-activated receptor gamma (PPARg) signaling pathway - cell viability counter screen (AID 743194); settings: Potency: co-treated with 50 nM rosiglitazone unless noted; also: nearly all actives have a fitted effect of over 55% in size
Method in brief: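 Viability was measured as CellTiter-Glo luminescence in GeneBLAzer PPARg UAS-bla HEK293H cells. These cells had been exposed 17 h at 37 C to compounds together with rosiglitazone at 50 nM final, with the beta-lactamase readout taken in the same wells.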

[19] = qHTS assay for small molecule agonists of the antioxidant response element (ARE) signaling pathway (AID 743202; active = well fitted activation curve with a large enough effect in the signal ratio in the repeat runs, not every such curve was filed as active; inconclusive = weak or mixed curves, or effect the other way; inactive = no such curve, though single readings can be large or run the other way; the % refers to the signal ratio; also: potency is read from the fitted curve at half-maximal effect)
Method in brief: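 An ARE-responsive beta-lactamase gene stably integrated in HepG2 cells serves as reporter. After 5 h plating and 16 h compound incubation at 37 C, fluorescence of the B/G FRET substrate was measured.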

[20] = qHTS assay to identify small molecule antagonists of the thyroid receptor (TR) signaling pathway (AID 743065); also: nearly all actives have a fitted effect of over 55% in size; also: potency is read from the fitted curve at half-maximal effect
Method in brief: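 Antagonism measured as loss of luciferase signal in GH3 cells stably carrying a TRE-luciferase reporter, co-treated with compound and T3 (1 nM final) for 23.5 h at 37 C. Viability was read in the same well by CellTiter-Fluor.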

Measured: Potency

CC(C)(c1ccccc1)c1ccc(O)cc1
active: [2] 24.3 µM [inhibitor] | [4] 4.33 µM [inconclusive] and 3.89 µM [inconclusive] | [5] 1.08 µM and 686 nM | [7] 30.4 µM and 30.6 µM | [8] 48.2 µM | [12] 60.6 µM | [15] 54.5 µM
inactive: [1] | [3] | [6] | [9] | [10] | [11] | [13] | [14]

CNC(=S)S
inactive: [2] | [3] | [4] | [5] | [16] | [6] | [7] | [8] | [17] | [10] | [11] | [18] | [19] | [12] | [13] | [15]

CC1(C)C(C(=O)OC(C#N)c2cccc(Oc3ccccc3)c2)C1(C)C (configuration not stated)
active: [7] 48.9 µM
inactive: [1] | [2] | [3] | [4] | [16] | [6] | [8] | [9] | [17] | [10] | [11] | [18] | [19] | [12] | [13] | [14] | [15]

CN(C)c1ccccc1
inactive: [20] | [1] | [6] | [17] | [18] | [19] | [12] | [13] | [14] | [15]

O=[N+]([O-])c1ccc(Nc2ccccc2)cc1
inactive: [1] | [4] | [9] | [14]
inactive and 27.5 µM (active): [13]
inactive and 49 µM (active): [15]
active: [20] 48.9 µM and 30.6 µM | [6] 48.9 µM and 27.3 µM | [7] 30.6 µM | [8] 30.9 µM and 27.3 µM | [17] 24.5 µM and 24.3 µM | [12] 34.4 µM

C[N+](C)(C)CC(=O)O
inactive: [1] | [2] | [3] | [4] | [5] | [16] | [6] | [7] | [8] | [9] | [17] | [10] | [11] | [18] | [19] | [12] | [13] | [15]

[Cl-].[Cl-].[Cl-].[Fe+3]
inactive: [20] | [1] | [3] | [6] | [7] | [8] | [17] | [18] | [19] | [12] | [13] | [14] | [15]

Nc1ccc([N+](=O)[O-])cc1N
inactive: [1] | [7] | [10] | [11] | [18] | [12] | [13] | [15]
active: [20] 48.5 µM and 48.6 µM | [8] 30.6 µM | [9] 61.1 µM | [17] 27.3 µM and 30.6 µM | [19] 0.968 µM

CC(C)=CC1C(C(=O)OCN2C(=O)C3=C(CCCC3)C2=O)C1(C)C (configuration not stated)
active: [11] 11.9 µM
inactive: [1] | [3] | [6] | [7] | [8] | [9] | [17] | [10] | [18] | [19] | [12] | [13] | [15]

CCN(CC)C(=O)C(C)Oc1cccc2ccccc12 (configuration not stated)
inactive: [1] | [2] | [3] | [4] | [5] | [6] | [8] | [10] | [11] | [18] | [19] | [12] | [13] | [14] | [15]
active: [7] 34.4 µM

Cl
inactive: [20] | [1] | [3] | [6] | [7] | [8] | [17] | [18] | [19] | [12] | [13] | [14] | [15]

c1ccc(C2CO2)cc1 (configuration not stated)
inactive: [3] | [6] | [7] | [8] | [17] | [10] | [11] | [18] | [19] | [12] | [13] | [14] | [15]

CC(C)CON=O
inactive: [2] | [3] | [4] | [5] | [16] | [6] | [7] | [8] | [9] | [17] | [10] | [11] | [18] | [19] | [12] | [13] | [14] | [15]

COP(=S)(OC)Oc1ccc(S(=O)(=O)N(C)C)cc1
inactive and 61.1 µM (active): [7]
inactive: [1] | [2] | [3] | [4] | [5] | [16] | [6] | [8] | [9] | [17] | [10] | [11] | [18] | [12] | [13] | [14] | [15]
